# Measured values published in ChEMBL document CHEMBL1157539, “Thousands of chemical starting points for antimalarial lead identification” (Nature, 2010).
# Tests used:
# Format in all cases: functional
# Plasmodium falciparum [1] = test: GSK_TCMDC: Inhibition of Plasmodium falciparum 3D7 in whole red blood cells, using parasite LDH activity as an index of growth. Test compounds present at 2uM
# Plasmodium falciparum [2] = test: GSK_TCMDC: Inhibition of Plasmodium falciparum Dd2 in whole red blood cells, using parasite LDH activity as an index of growth. Test compounds present at 2uM
# HepG2 = test: GSK_TCMDC: Percent inhibition of human HepG2 cell line. Test compounds present at 10uM.
structure (smiles),measurement,setting,value
CN(C)CCCOc1ccc(CNCc2cccc(Oc3ccc(Cl)cc3)c2)cc1.O=C(O)C(F)(F)F,Inhibition,Plasmodium falciparum [1],100%
same,Inhibition,Plasmodium falciparum [2],30%
same,Inhibition,HepG2,52%
CCCCCCNC(=N)c1ccc2[nH]c(-c3ccc(O)cc3)nc2c1.Cl,Inhibition,Plasmodium falciparum [1],100%
same,Inhibition,Plasmodium falciparum [2],99%
same,Inhibition,HepG2,0%
CC(CN1CCN(C)CC1)C(=O)Nc1cccc(-c2ccc(-c3nc4cc(F)ccc4[nH]3)cc2)c1 (stereo not drawn),Inhibition,Plasmodium falciparum [1],100%
same,Inhibition,Plasmodium falciparum [2],98%
same,Inhibition,HepG2,10%
O=C(Nc1cccc(-c2cccc(-c3nc4ccccc4[nH]3)c2)c1)Nc1ccc2c(c1)OCO2,Inhibition,Plasmodium falciparum [1],100%
same,Inhibition,Plasmodium falciparum [2],57%
same,Inhibition,HepG2,25%
Br.CC(C)(C)c1ccc(OCCCON2C(N)=NC(N)=NC2(C)C)cc1,Inhibition,Plasmodium falciparum [1],93%
same,Inhibition,Plasmodium falciparum [2],76%
same,Inhibition,HepG2,77%
CC(C)(C)c1ccc2nccc(Nc3cccc(O)c3)c2c1,Inhibition,Plasmodium falciparum [1],99%
same,Inhibition,Plasmodium falciparum [2],100%
same,Inhibition,HepG2,8%
CN(C)Cc1cccc(-c2ccc3ccnc(N)c3c2)c1,Inhibition,Plasmodium falciparum [1],99%
same,Inhibition,Plasmodium falciparum [2],74%
same,Inhibition,HepG2,21%
Cc1cc(N[C@@H](Cc2ccccc2)C(=O)NCc2cccs2)nc(NCCc2ccccc2)n1.O=C(O)C(F)(F)F,Inhibition,Plasmodium falciparum [1],92%
same,Inhibition,Plasmodium falciparum [2],61%
same,Inhibition,HepG2,6%
CC(=O)NC(c1cccs1)c1cc(Cl)c2cccnc2c1O (stereo not drawn),Inhibition,Plasmodium falciparum [1],94%
same,Inhibition,Plasmodium falciparum [2],93%
same,Inhibition,HepG2,65%
CC(=O)Nc1ccc(OCCN(CC(C)C)c2ccc(C(F)(F)F)c(C#N)c2)c(Cl)c1,Inhibition,Plasmodium falciparum [1],96%
same,Inhibition,Plasmodium falciparum [2],95%
same,Inhibition,HepG2,13%
CC(CN(C)C)C(=O)Nc1ccc(-c2ccc(-c3nc4ccccc4[nH]3)s2)cc1 (stereo not drawn),Inhibition,Plasmodium falciparum [1],100%
same,Inhibition,Plasmodium falciparum [2],86%
same,Inhibition,HepG2,14%
FC(F)(F)c1cnc(Sc2nnc(-c3ccco3)o2)c(Cl)c1,Inhibition,Plasmodium falciparum [1],98%
same,Inhibition,Plasmodium falciparum [2],97%
same,Inhibition,HepG2,0%
Cc1cccc(CC(=N)NCCCCCCNC(=N)Cc2cccc(C)c2)c1.Cl,Inhibition,Plasmodium falciparum [1],97%
same,Inhibition,Plasmodium falciparum [2],97%
same,Inhibition,HepG2,12%
COc1cc(Cc2cnc(N)nc2N)cc(OCCCCc2nnn[nH]2)c1OC,Inhibition,Plasmodium falciparum [1],97%
same,Inhibition,Plasmodium falciparum [2],0%
same,Inhibition,HepG2,7%
Cc1cc(C(=O)Nc2ccc3c(c2)CCN3C2CCN(Cc3ccc(F)cc3Cl)C2)no1 (stereo not drawn),Inhibition,Plasmodium falciparum [1],95%
same,Inhibition,Plasmodium falciparum [2],96%
same,Inhibition,HepG2,7%
COCCNCc1cccc(-c2ccc3c(Nc4ccc(Oc5cccnc5)cc4)ccnc3c2)c1,Inhibition,Plasmodium falciparum [1],100%
same,Inhibition,Plasmodium falciparum [2],99%
same,Inhibition,HepG2,58%
COc1cc2nc(N3CCC(CNC(=O)/C=C/c4cccc(C)c4)CC3)nc(N)c2cc1OC,Inhibition,Plasmodium falciparum [1],100%
same,Inhibition,Plasmodium falciparum [2],68%
same,Inhibition,HepG2,16%
Cc1nc(SCC(=O)N2CCCC2=O)c2c(C)c(C)sc2n1,Inhibition,Plasmodium falciparum [1],96%
same,Inhibition,Plasmodium falciparum [2],0%
same,Inhibition,HepG2,45%
Cc1ccc(Cl)c2sc(N3CCN(C(=O)c4ccc([N+](=O)[O-])o4)CC3)nc12,Inhibition,Plasmodium falciparum [1],97%
same,Inhibition,Plasmodium falciparum [2],94%
same,Inhibition,HepG2,21%
CN(C)CCNc1nccc(N2CCc3ncnc(Nc4ccc(OCc5cccc(F)c5)c(Cl)c4)c3C2)n1,Inhibition,Plasmodium falciparum [1],100%
same,Inhibition,Plasmodium falciparum [2],97%
same,Inhibition,HepG2,65%
CCOC(=O)c1c(CSc2ccccc2)oc2cc(CN(C)C)c(O)c(Cl)c12,Inhibition,Plasmodium falciparum [1],99%
same,Inhibition,Plasmodium falciparum [2],70%
same,Inhibition,HepG2,12%
CCN(CC)/C(=N/C(=N)Nc1ccc(C)cc1)NCCCCCCN/C(=N\C(=N)Nc1ccc(C)cc1)N(CC)CC,Inhibition,Plasmodium falciparum [1],97%
same,Inhibition,Plasmodium falciparum [2],98%
same,Inhibition,HepG2,10%
CN1CCC(C(=O)N(Cc2ccc(-c3ccc(CNCCc4ccccc4)cn3)cc2)Cc2cccc(F)c2)CC1.O=C(O)C(F)(F)F,Inhibition,Plasmodium falciparum [1],90%
same,Inhibition,Plasmodium falciparum [2],80%
same,Inhibition,HepG2,30%
COc1ccc(N2CCN(c3nc(Nc4ccc(NC(C)=O)cc4)nc(N4CCCC4)n3)CC2)cc1,Inhibition,Plasmodium falciparum [1],91%
same,Inhibition,Plasmodium falciparum [2],38%
same,Inhibition,HepG2,0%
Cc1cc(NCCCCCCNc2cc(C)nc3c(C)cccc23)c2cccc(C)c2n1.Cl,Inhibition,Plasmodium falciparum [1],100%
same,Inhibition,Plasmodium falciparum [2],9%
same,Inhibition,HepG2,23%
COCCN(C(=O)Cc1cccs1)C(C(=O)NCc1ccc(OC)cc1)c1ccc(C(C)C)cc1 (stereo not drawn),Inhibition,Plasmodium falciparum [1],96%
same,Inhibition,Plasmodium falciparum [2],59%
same,Inhibition,HepG2,0%
CC(=O)O.CC(C)c1ccc(C2CCN(CCCCNC(=O)c3ccc(NC(=O)c4ccc(C(F)(F)F)cc4)cc3)CC2)c(O)c1,Inhibition,Plasmodium falciparum [1],99%
same,Inhibition,Plasmodium falciparum [2],100%
same,Inhibition,HepG2,47%
CCN(CC)CCCC(C)Nc1c(-c2ccc(Br)cc2)cnc2ccccc12 (stereo not drawn),Inhibition,Plasmodium falciparum [1],100%
same,Inhibition,Plasmodium falciparum [2],95%
same,Inhibition,HepG2,7%
N=C(N)NC(=O)Nc1cc(Br)c(Cl)c(Br)c1,Inhibition,Plasmodium falciparum [1],100%
same,Inhibition,Plasmodium falciparum [2],83%
same,Inhibition,HepG2,0%
CC(C)CN1C(=O)c2ccc(C(=O)Nc3nccs3)cc2C1=O,Inhibition,Plasmodium falciparum [1],89%
same,Inhibition,Plasmodium falciparum [2],0%
same,Inhibition,HepG2,3%
Cc1cnc2cc3c(cc2c1N1CCN(C)CC1)NCC3,Inhibition,Plasmodium falciparum [1],100%
same,Inhibition,Plasmodium falciparum [2],69%
same,Inhibition,HepG2,12%
O=C(Nc1ccc(OC2CCN(Cc3ccsc3)CC2)c(Cl)c1)c1cccs1.O=C(O)C(F)(F)F,Inhibition,Plasmodium falciparum [1],94%
same,Inhibition,Plasmodium falciparum [2],93%
same,Inhibition,HepG2,16%
Clc1cc(Nc2ncnc3sc(C#C[C@H]4CCCN4)cc23)ccc1OCc1cccnc1Cl.O=C(O)C(F)(F)F,Inhibition,Plasmodium falciparum [1],100%
same,Inhibition,Plasmodium falciparum [2],93%
same,Inhibition,HepG2,9%
Cc1cc(N/N=C/c2ccccc2[N+](=O)[O-])c2cccc(C)c2n1,Inhibition,Plasmodium falciparum [1],99%
same,Inhibition,Plasmodium falciparum [2],100%
same,Inhibition,HepG2,0%
CN(C)c1ccc(C=C2SC(=O)N=C2Nc2ccccc2)cc1,Inhibition,Plasmodium falciparum [1],97%
same,Inhibition,Plasmodium falciparum [2],96%
same,Inhibition,HepG2,42%
CC(C)n1nc(C(=O)N2CCN(c3ccccc3)CC2)c2ccccc2c1=O,Inhibition,Plasmodium falciparum [1],96%
same,Inhibition,Plasmodium falciparum [2],3%
same,Inhibition,HepG2,34%
CC(=NNC(=N)N)C(=O)Nc1ccc(Cl)c(Cl)c1.O=S(=O)(O)O,Inhibition,Plasmodium falciparum [1],100%
same,Inhibition,Plasmodium falciparum [2],97%
same,Inhibition,HepG2,0%
Cc1[nH]c(C)c(-c2ccc(OCc3cc(C(F)(F)F)cc(C(F)(F)F)c3)nc2)c(=O)c1Cl,Inhibition,Plasmodium falciparum [1],98%
same,Inhibition,Plasmodium falciparum [2],96%
same,Inhibition,HepG2,19%
CSc1ccc(CN2CCC(NC(=O)c3ccc(-c4cccc(C(F)(F)F)c4)s3)CC2)cc1.O=C(O)C(F)(F)F,Inhibition,Plasmodium falciparum [1],90%
same,Inhibition,Plasmodium falciparum [2],9%
same,Inhibition,HepG2,68%
CCCCCn1c(Sc2ccc(C#N)c([N+](=O)[O-])c2)nnc1-c1cccc(Cl)c1,Inhibition,Plasmodium falciparum [1],95%
same,Inhibition,Plasmodium falciparum [2],75%
same,Inhibition,HepG2,4%
COc1ccc2nccc([C@@H](O)CN3CCC(CO)(NCc4cc5ccccc5o4)CC3)c2c1.O=C(O)C(=O)O,Inhibition,Plasmodium falciparum [1],85%
same,Inhibition,Plasmodium falciparum [2],7%
same,Inhibition,HepG2,12%
O=C(NC(c1ccccc1)c1ccc2cccnc2c1O)c1ccccc1 (stereo not drawn),Inhibition,Plasmodium falciparum [1],94%
same,Inhibition,Plasmodium falciparum [2],63%
same,Inhibition,HepG2,53%
Cc1cccc2nc(-c3ccc(-c4cccc(NC(=O)Nc5ccccc5)c4)cc3)[nH]c12,Inhibition,Plasmodium falciparum [1],100%
same,Inhibition,Plasmodium falciparum [2],14%
same,Inhibition,HepG2,18%
Cc1ccc(NC(=O)c2ccc(CN3CCCN(CCC(C)C)CC3)cc2)cc1C.O=C(O)C(F)(F)F,Inhibition,Plasmodium falciparum [1],92%
same,Inhibition,Plasmodium falciparum [2],17%
same,Inhibition,HepG2,25%
CN(Cc1ccccc1)C1CCCN(c2cc(NC(=O)c3cccs3)ccn2)C1.O=C(O)C(F)(F)F (stereo not drawn),Inhibition,Plasmodium falciparum [1],88%
same,Inhibition,Plasmodium falciparum [2],90%
same,Inhibition,HepG2,2%
CCCCCCN1CCCN(Cc2ccc(C(=O)Nc3ccc(Cl)cc3)cc2)CC1.O=C(O)C(F)(F)F,Inhibition,Plasmodium falciparum [1],89%
same,Inhibition,Plasmodium falciparum [2],54%
same,Inhibition,HepG2,50%
COc1cc(Cc2cnc(N)nc2N)cc(OCCn2ccccc2=O)c1OC,Inhibition,Plasmodium falciparum [1],97%
same,Inhibition,Plasmodium falciparum [2],0%
same,Inhibition,HepG2,4%
CCCN(Cc1nnc(-c2ccco2)o1)C(=O)C1CCCN(C(=O)c2ccc(Cl)cc2)C1 (stereo not drawn),Inhibition,Plasmodium falciparum [1],96%
same,Inhibition,Plasmodium falciparum [2],96%
same,Inhibition,HepG2,0%
O=C(O)C(F)(F)F.O=[N+]([O-])c1cccc(CNCC2CCN(Cc3ccc4ccccc4c3)CC2)c1,Inhibition,Plasmodium falciparum [1],100%
same,Inhibition,Plasmodium falciparum [2],42%
same,Inhibition,HepG2,18%
CC(CN(C)C)C(=O)Nc1ccc(-c2ccc(-c3nc4cc(C(F)(F)F)ccc4[nH]3)cc2)cc1 (stereo not drawn),Inhibition,Plasmodium falciparum [1],100%
same,Inhibition,Plasmodium falciparum [2],93%
same,Inhibition,HepG2,14%
COc1ccc(CCN(C)CCCCc2ccc(NC(=O)c3cccc4c(=O)c5cc(F)ccc5sc34)cc2)cc1OC,Inhibition,Plasmodium falciparum [1],96%
same,Inhibition,Plasmodium falciparum [2],49%
same,Inhibition,HepG2,98%
COc1c(C(=O)NC2CCN(Cc3ccccc3)C2)cnc2ccccc12.Cl (stereo not drawn),Inhibition,Plasmodium falciparum [1],86%
same,Inhibition,Plasmodium falciparum [2],12%
same,Inhibition,HepG2,2%
Cc1cccc(C)c1C1CCN(CCCCNC(=O)c2cc3ccccc3[nH]2)CC1,Inhibition,Plasmodium falciparum [1],90%
same,Inhibition,Plasmodium falciparum [2],18%
same,Inhibition,HepG2,46%
COc1cc2nc(N3CCC(CNC(=O)c4ccc(-c5ccc(O)cc5)cc4)CC3)nc(N)c2cc1OC.O=C(O)C(F)(F)F,Inhibition,Plasmodium falciparum [1],100%
same,Inhibition,Plasmodium falciparum [2],78%
same,Inhibition,HepG2,34%
O=C(O)C(F)(F)F.OCCN1CCN(Cc2ccc(-c3ccc(-c4nc5cc(C(F)(F)F)ccc5[nH]4)s3)cc2)CC1,Inhibition,Plasmodium falciparum [1],100%
same,Inhibition,Plasmodium falciparum [2],99%
same,Inhibition,HepG2,65%
CC(C)CCCC(C)(C)NC[C@@H](O)[C@H](Cc1ccccc1)NC(=O)c1cccc(CCC2CC2)c1,Inhibition,Plasmodium falciparum [1],98%
same,Inhibition,Plasmodium falciparum [2],52%
same,Inhibition,HepG2,100%
